Experimental data taken from PubChem BioAssay (EPA / NIEHS).
Inconclusive results are not listed. A structure can be active in one record and inactive in another. Active and inactive are the calls of the source. Rule for the calls, unless noted: active = hit-call score of the fitted dose curve at least 0.9, where 1 is the maximum; inactive = score below 0.9.

Tests used:
[1] = biological target: Nuclear respiratory factor 1 (Homo sapiens) (UniProt Q16656); assay: ATG_NRF1_CIS: Attagene CIS-FACTORIAL HepG2 Assay for human Nuclear Respiratory Factor 1 (NRF1) Orphan Gene (AID 2282987); details: HepG2 NRF1 cis-element reporter, Attagene multiplex; actives raise or lower the signal
Outline: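 Multiplexed cis-reporter assay, HepG2 cells, 24 h treatment. Total RNA → oligo(dT) RT → PCR with reporter-specific primers → 6-FAM primer extension → HpaI cut → CE. Bidirectional fit vs DMSO.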

[2] = ATG_NFI_CIS: Attagene CIS-FACTORIAL HepG2 Assay for human Nuclear Factor I (NFI) (AID 2282989); details: HepG2 cis-regulatory reporter, NFI response element transcription; actives raise or lower the signal
Outline: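 HepG2, transient MRTU, 24 h exposure; RNA→cDNA→PCR→FAM label→HpaI→CE fluorescence. Bidirectional fit, DMSO = baseline.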

[3] = biological target: Myc proto-oncogene protein (Homo sapiens) (UniProt P01106); assay: ATG_Myc_CIS: Attagene CIS-FACTORIAL HepG2 Assay for human Myelocytomatosis (Myc) Proto-Oncogene Transcription Factor (AID 2282990); details: HepG2, Attagene cis-reporter transcription factor activity; actives raise or lower the signal
Outline: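 Cells of the HepG2 human liver line bear multiple cis-driven reporter transcription units. Reporter mRNA after 24 h exposure is reverse-transcribed, amplified, labelled and resolved by capillary electrophoresis, with gain- or loss-of-signal fitting relative to DMSO.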

[4] = ATG_NRF2_ARE_CIS: Attagene CIS-FACTORIAL HepG2 Assay for human Nuclear Factor Erythroid 2 Related Factor 2 (NFR2) response to Antioxidant Response Elements (ARE) (AID 2282992); details: HepG2 Attagene ARE/NRF2 reporter, transcription factor activity; actives raise or lower the signal;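 for AC50: reporter mRNA level measured by RT-PCR and capillary electrophoresis fluorescence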
Outline: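 Transient MRTU transfection of HepG2; 24 h compound exposure; TriZol RNA, RT with oligo(dT), PCR, 6-FAM primer extension, HpaI cut, CE. Bidirectional fit vs DMSO.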

[5] = ATG_Oct_MLP_CIS: Attagene CIS-FACTORIAL HepG2 Assay for human Octamer-Binding Transcription Factor (Oct) (AID 2282993); details: HepG2 Attagene cis-factorial Oct reporter, mRNA; actives raise or lower the signal
Outline: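 Multiplexed cis-reporter assay in human liver HepG2 cells, 24 h incubation. Reporter RNA amplified and labelled, then resolved by capillary electrophoresis; DMSO serves as negative control and baseline.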

[6] = BSK_3C_TissueFactor: BioMAP Diversity Plus: 3C Assay for Tissue Factor Biomarker Activity (AID 2282997); details: BioMAP 3C HUVEC, tissue factor biomarker readout; actives raise or lower the signal
Outline: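 Primary human umbilical vein endothelial cells in the 3C system were exposed to test chemical for 24 h, then Tissue Factor measured by ELISA. Activity was fitted bidirectionally against DMSO as negative control and baseline.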

[7] = BSK_3C_uPAR: BioMAP Diversity Plus: 3C Assay for Urokinase-type plasminogen activator receptor (uPAR) Biomarker Activity (AID 2282998); details: BioMAP 3C HUVEC, uPAR biomarker ELISA; actives raise or lower the signal
Outline: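 Dose primary human umbilical vein endothelial cells, incubate 24 h, measure cell-surface uPAR by ELISA, then fit the signal in both directions against the DMSO negative control.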

[8] = BSK_3C_VCAM1: BioMAP Diversity Plus: 3C Assay for Vascular cell adhesion molecule 1 (VCAM1) Biomarker Activity (AID 2282999); details: BioMAP 3C HUVEC, VCAM1 ELISA, cytokine-stimulated; actives raise or lower the signal
Outline: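 Endothelial cells from human umbilical vein are treated with test chemical. At 24 h, VCAM-1 is measured by ELISA, and responses in either direction are fitted relative to DMSO.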

[9] = BSK_4H_Eotaxin3: BioMAP Diversity Plus: 4H Assay for Eotaxin 3 Biomarker Activity (AID 2283000); details: primary human endothelial cells (HUVEC); actives raise or lower the signal
Outline: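 HUVEC, 24 h post-dose, ELISA for Eotaxin-3/CCL26. Gain or loss of signal fitted bidirectionally vs DMSO baseline.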

[10] = read-out: Intercellular Adhesion Molecule 1 (ICAM1), ICAM1 (gene 3383); assay: BSK_3C_ICAM1: BioMAP Diversity Plus: 3C Assay for Intercellular Adhesion Molecule 1 (ICAM1) Biomarker Activity (AID 2283003); details: primary human endothelial cells (HUVEC); actives raise or lower the signal
Outline: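 Primary human umbilical vein endothelial cells in the BioMAP 3C system were exposed to chemicals for 24 h, then ICAM-1 was quantified by ELISA. Activity was fitted bidirectionally against the DMSO negative control baseline.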

[11] = biological target: human Retinoic Acid Receptor beta (RARb), RARB (gene 5915) (UniProt P10826); assay: ATG_RARb_TRANS: Attagene TRANS-FACTORIAL HepG2 Assay for human Retinoic Acid Receptor beta (AID 2283004; active = hit-call score of the fitted dose curve at least 0.9, where 1 is the maximum)
Outline: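 HepG2 cells transiently transfected with multiplexed GAL4-UAS reporter units expressing chimeric NR–Gal4 fusions; 24 h compound exposure. Reporter mRNA quantified by RT-PCR, 6-FAM labelling, HpaI digestion and capillary electrophoresis; gain-of-signal fitted against DMSO baseline.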

[12] = BSK_3C_Proliferation: Cell Proliferation Assessment in the BioMAP Diversity Plus: 3C Assay (AID 2283006); details: primary human endothelial cells (HUVEC);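 for AC50: potency may reflect either rise or fall in cell number versus DMSO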
Outline: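 Human umbilical vein endothelial cells were grown sub-confluent and exposed to chemical for 48 h, then fixed with 10% TCA and stained with 0.1% sulforhodamine B; absorbance at 560 nm gave relative cell number, fitted bidirectionally against DMSO baseline.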

[13] = biological target: Peroxisome proliferator-activated receptor gamma (Homo sapiens) (UniProt P37231); assay: ATG_PPARg_TRANS: Attagene TRANS-FACTORIAL HepG2 Assay for human Peroxisome Proliferator-activated Receptor-gamma (PPARg) (AID 2283007; active = hit-call score of the fitted dose curve at least 0.9, where 1 is the maximum)
Outline: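 Transient transfection of HepG2 with GAL4-UAS-driven reporter units; chemical dosing 24 h; total RNA → oligo(dT) RT → PCR with reporter primers → 6-FAM primer extension → HpaI digest 2 h 37 C → capillary electrophoresis. Positive direction vs DMSO.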

[14] = biological target: Nuclear receptor subfamily 1 group I member 2 (Homo sapiens) (UniProt O75469); assay: ATG_PXR_TRANS: Attagene TRANS-FACTORIAL HepG2 Assay for human Pregnane X Receptor (PXR) (AID 2283008; active = hit-call score of the fitted dose curve at least 0.9, where 1 is the maximum)
Outline: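 Read-out is fluorescence of labelled reporter cDNA fragments separated by capillary electrophoresis after RT-PCR and HpaI digestion. Source: HepG2 cells carrying PXR-GAL4/UAS reporter constructs, treated 24 h; activity fitted upward relative to DMSO.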

[15] = biological target: Cellular tumor antigen p53 (Homo sapiens) (UniProt P04637); assay: ATG_p53_CIS: Attagene CIS-FACTORIAL HepG2 Assay for human p53 Transcription Factor (AID 2282994); details: HepG2 p53 cis-element reporter, Attagene mRNA; actives raise or lower the signal
Outline: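 HepG2, transient MRTU transfection (cis promoter elements, endogenous TFs); 24 h dosing; RNA isolation, RT-PCR, 6-FAM primer extension, HpaI digest, CE fluorescence; bidirectional fit vs DMSO.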

[16] = biological target: human Peroxisome Proliferator-activated Receptor delta (PPARd), PPARD (gene 5467) (UniProt Q03181); assay: ATG_PPARd_TRANS: Attagene TRANS-FACTORIAL HepG2 Assay for human Peroxisome Proliferator-activated Receptor delta (PPARd) (AID 2283002; active = hit-call score of the fitted dose curve at least 0.9, where 1 is the maximum)
Outline: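 Cell-based TRANS reporter: HepG2, transient MRTU transfection, 24 h exposure. Readout = reporter mRNA (RT-PCR/CE, 6-FAM). Gain-of-signal fit vs DMSO control.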

[17] = biological target: Retinoic acid receptor alpha (Homo sapiens) (UniProt P10276); assay: ATG_RARa_TRANS: Attagene TRANS-FACTORIAL HepG2 Assay for human Retinoic Acid Receptor alpha (RARa) (AID 2283005; active = hit-call score of the fitted dose curve at least 0.9, where 1 is the maximum)
Outline: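 Reporter transcripts, measured by RT-PCR with fluorescent labeling and capillary electrophoresis after 24 h dosing, reflect activity of an exogenous human RARa–GAL4 fusion in transiently transfected HepG2. Fitted for increase relative to DMSO.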

[18] = biological target: human Retinoic Acid Receptor gamma (RARg), RARG (gene 5916) (UniProt P13631); assay: ATG_RARg_TRANS: Attagene TRANS-FACTORIAL HepG2 Assay for human Retinoic Acid Receptor gamma (RARg) (AID 2283009; active = hit-call score of the fitted dose curve at least 0.9, where 1 is the maximum)
Outline: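 HepG2 cells transiently transfected with multiplexed reporter units expressing chimeric RARg-GAL4 and GAL4-UAS-driven reporters; 24 h compound exposure. Reporter mRNA quantified by RT-PCR with fluorescent labelling and capillary electrophoresis; gain-of-signal fitted relative to DMSO baseline.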

Measured: AC50

Chain of Peroxisome proliferator-activated receptor gamma (Homo sapiens) (P37231 whole entry, looked up, the tested form may be a part): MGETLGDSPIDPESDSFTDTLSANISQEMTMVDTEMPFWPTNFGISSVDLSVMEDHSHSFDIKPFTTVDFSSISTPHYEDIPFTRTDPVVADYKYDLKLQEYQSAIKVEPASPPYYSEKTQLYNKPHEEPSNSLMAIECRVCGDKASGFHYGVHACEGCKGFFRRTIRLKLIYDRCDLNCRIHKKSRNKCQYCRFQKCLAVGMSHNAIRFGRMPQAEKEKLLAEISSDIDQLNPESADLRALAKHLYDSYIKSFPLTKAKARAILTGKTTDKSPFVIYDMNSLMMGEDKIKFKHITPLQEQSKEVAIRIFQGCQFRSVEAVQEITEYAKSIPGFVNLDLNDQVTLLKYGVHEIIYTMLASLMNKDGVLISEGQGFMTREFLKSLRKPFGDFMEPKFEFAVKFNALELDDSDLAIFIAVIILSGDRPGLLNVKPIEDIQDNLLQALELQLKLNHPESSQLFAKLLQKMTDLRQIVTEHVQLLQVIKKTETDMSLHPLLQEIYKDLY
Chain of Nuclear receptor subfamily 1 group I member 2 (Homo sapiens) (O75469 whole entry, looked up, the tested form may be a part): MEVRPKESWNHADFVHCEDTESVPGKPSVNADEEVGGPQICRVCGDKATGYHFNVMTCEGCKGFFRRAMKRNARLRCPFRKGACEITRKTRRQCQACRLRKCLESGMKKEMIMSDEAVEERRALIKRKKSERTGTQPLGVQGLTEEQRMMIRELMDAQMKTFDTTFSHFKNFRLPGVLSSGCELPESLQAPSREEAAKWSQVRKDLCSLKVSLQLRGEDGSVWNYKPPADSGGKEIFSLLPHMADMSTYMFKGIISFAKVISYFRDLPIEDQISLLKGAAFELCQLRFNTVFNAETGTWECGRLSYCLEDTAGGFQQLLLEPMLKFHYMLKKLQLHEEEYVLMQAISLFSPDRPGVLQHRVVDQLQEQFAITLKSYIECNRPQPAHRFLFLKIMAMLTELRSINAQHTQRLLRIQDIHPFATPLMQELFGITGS
Chain of Nuclear respiratory factor 1 (Homo sapiens) (Q16656 whole entry, looked up): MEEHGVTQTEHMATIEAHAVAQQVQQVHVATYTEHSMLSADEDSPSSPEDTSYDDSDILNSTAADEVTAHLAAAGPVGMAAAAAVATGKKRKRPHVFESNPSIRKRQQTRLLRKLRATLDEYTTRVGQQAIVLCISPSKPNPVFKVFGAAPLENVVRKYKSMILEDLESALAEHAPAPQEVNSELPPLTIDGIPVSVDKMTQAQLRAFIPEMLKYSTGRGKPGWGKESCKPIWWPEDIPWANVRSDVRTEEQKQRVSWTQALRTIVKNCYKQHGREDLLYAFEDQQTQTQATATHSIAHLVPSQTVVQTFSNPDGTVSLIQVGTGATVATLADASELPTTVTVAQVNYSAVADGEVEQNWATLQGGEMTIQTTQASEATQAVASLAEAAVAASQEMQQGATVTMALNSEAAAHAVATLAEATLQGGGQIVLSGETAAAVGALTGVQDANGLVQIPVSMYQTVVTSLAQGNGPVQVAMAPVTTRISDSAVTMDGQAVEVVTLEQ
Chain of Myc proto-oncogene protein (Homo sapiens) (P01106 whole entry, looked up): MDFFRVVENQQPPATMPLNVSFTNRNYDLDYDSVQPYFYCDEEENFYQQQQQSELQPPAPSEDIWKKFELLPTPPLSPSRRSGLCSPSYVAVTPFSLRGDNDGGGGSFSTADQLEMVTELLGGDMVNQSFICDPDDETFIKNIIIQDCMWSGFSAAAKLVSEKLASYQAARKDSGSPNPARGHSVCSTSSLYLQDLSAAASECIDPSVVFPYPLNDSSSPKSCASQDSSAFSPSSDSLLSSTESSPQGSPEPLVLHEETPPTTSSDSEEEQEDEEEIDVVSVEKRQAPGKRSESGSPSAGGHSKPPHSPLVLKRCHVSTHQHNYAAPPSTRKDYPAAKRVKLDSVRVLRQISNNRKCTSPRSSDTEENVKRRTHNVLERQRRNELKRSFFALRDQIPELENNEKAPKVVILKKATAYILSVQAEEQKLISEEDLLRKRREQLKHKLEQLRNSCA
Chain of Retinoic acid receptor alpha (Homo sapiens) (P10276 whole entry, looked up, the tested form may be a part): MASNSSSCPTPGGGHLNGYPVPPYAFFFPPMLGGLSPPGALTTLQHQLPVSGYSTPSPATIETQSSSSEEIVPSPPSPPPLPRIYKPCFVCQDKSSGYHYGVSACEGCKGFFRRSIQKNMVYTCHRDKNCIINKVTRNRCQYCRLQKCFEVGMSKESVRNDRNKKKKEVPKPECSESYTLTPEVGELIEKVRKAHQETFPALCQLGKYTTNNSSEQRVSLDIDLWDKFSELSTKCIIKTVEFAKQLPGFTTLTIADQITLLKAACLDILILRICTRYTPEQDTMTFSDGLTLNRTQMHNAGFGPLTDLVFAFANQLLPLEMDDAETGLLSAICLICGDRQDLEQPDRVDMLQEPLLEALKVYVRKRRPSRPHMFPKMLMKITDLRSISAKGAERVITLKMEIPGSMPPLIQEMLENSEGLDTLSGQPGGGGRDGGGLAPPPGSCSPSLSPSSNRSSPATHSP
Chain of Cellular tumor antigen p53 (Homo sapiens) (P04637 whole entry, looked up): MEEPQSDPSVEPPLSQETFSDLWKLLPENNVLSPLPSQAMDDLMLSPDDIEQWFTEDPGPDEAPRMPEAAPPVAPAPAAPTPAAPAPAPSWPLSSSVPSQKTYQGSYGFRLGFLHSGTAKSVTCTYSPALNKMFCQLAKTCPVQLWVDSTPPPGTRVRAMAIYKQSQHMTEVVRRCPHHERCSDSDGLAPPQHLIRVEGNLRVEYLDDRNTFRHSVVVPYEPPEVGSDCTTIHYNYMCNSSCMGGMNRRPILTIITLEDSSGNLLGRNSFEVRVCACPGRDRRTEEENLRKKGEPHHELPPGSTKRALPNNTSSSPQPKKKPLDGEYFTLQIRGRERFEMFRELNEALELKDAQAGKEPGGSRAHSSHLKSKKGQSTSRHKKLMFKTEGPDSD
Chain of human Peroxisome Proliferator-activated Receptor delta (PPARd), PPARD (gene 5467) (Q03181 whole entry, looked up): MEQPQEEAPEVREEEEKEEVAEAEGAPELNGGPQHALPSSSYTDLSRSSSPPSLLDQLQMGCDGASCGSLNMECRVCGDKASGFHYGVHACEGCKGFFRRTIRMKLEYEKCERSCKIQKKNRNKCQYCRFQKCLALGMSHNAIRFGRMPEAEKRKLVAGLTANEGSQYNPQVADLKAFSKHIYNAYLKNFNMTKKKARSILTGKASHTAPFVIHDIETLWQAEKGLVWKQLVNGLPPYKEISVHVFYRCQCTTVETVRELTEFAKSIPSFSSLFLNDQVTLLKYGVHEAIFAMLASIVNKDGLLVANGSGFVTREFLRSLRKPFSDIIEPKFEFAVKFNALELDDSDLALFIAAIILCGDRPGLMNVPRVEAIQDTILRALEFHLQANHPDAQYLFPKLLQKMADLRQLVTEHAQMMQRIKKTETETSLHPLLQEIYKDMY
Chain of human Retinoic Acid Receptor beta (RARb), RARB (gene 5915) (P10826 whole entry, looked up, the tested form may be a part): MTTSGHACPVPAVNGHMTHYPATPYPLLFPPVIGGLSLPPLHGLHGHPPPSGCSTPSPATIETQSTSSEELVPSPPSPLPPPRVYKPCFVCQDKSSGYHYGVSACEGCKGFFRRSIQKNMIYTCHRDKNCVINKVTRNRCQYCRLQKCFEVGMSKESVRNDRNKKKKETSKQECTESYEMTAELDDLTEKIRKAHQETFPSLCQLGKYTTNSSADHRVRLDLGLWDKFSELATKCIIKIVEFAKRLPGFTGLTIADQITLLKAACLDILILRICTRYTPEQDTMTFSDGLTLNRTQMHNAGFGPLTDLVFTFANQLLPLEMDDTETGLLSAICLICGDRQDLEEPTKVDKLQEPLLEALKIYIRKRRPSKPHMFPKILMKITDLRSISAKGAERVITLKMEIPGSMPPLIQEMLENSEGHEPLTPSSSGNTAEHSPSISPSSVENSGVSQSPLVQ
Chain of human Retinoic Acid Receptor gamma (RARg), RARG (gene 5916) (P13631 whole entry, looked up, the tested form may be a part): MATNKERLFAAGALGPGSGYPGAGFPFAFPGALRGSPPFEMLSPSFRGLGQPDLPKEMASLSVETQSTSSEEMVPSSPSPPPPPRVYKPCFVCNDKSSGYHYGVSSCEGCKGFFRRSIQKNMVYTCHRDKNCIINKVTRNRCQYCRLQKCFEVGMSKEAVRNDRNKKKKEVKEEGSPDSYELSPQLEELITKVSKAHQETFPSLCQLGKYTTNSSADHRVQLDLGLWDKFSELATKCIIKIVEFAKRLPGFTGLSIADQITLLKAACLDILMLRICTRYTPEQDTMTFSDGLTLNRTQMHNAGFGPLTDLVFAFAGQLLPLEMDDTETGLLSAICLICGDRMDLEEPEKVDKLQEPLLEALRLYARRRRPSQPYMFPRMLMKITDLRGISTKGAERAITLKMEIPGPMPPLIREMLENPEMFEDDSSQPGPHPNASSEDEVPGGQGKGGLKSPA

CCCCC(CC)COP(=O)(Oc1ccccc1)Oc1ccccc1 (configuration not stated)
active: [1] 173 µM | [2] 158 µM | [3] 143 µM | [4] 12.2 µM | [5] 87.1 µM | [6] 9.63 µM | [7] 12.1 µM | [8] 20 µM | [9] 20 µM | [12] 7.38 µM | [13] 5.22 µM | [14] 0.296 µM
inactive: [10] | [11]

O=S(=O)(F)C(F)(F)C(F)(F)C(F)(F)C(F)(F)C(F)(F)C(F)(F)C(F)(F)C(F)(F)F
inactive: [1] | [2] | [3] | [4] | [5] | [15] | [6] | [7] | [8] | [9] | [16] | [10] | [17] | [12] | [13] | [14] | [18]
active: [4] 63.6 µM
